# According to PubChem BioAssay (NCATS):
# Unmarked numbers belong to inactive results. Results filed as inconclusive are left out. Where a call stands in place of a potency, no number is given. The source made the active and inactive calls. Unless noted, the call rests on the fitted dose curve; in most records, active means well fitted curve in the direction sought with a large enough effect; inconclusive means small, poorly fitted or top-dose-only effect, or another doubt; inactive means no such curve, though single readings can be large; an effect the other way counts as inactive or inconclusive.
# Tests used:
# [1] = target: Rap guanine nucleotide exchange factor 4 (Homo sapiens) (UniProt Q8WZA2); experiment: Confirmatory qHTS for agonist of cAMP-regulated guanine nucleotide exchange factor 4 (EPAC2) (AID 1645884);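 further: nucleotide exchange releases bodipy-GDP from Rap1 and this lowers its fluorescence; nearly all actives have a fitted effect of over 65% in size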; further: potency means the concentration at half of the fitted maximal effect
# Chain of Rap guanine nucleotide exchange factor 4 (Homo sapiens) (Q8WZA2 whole entry, looked up): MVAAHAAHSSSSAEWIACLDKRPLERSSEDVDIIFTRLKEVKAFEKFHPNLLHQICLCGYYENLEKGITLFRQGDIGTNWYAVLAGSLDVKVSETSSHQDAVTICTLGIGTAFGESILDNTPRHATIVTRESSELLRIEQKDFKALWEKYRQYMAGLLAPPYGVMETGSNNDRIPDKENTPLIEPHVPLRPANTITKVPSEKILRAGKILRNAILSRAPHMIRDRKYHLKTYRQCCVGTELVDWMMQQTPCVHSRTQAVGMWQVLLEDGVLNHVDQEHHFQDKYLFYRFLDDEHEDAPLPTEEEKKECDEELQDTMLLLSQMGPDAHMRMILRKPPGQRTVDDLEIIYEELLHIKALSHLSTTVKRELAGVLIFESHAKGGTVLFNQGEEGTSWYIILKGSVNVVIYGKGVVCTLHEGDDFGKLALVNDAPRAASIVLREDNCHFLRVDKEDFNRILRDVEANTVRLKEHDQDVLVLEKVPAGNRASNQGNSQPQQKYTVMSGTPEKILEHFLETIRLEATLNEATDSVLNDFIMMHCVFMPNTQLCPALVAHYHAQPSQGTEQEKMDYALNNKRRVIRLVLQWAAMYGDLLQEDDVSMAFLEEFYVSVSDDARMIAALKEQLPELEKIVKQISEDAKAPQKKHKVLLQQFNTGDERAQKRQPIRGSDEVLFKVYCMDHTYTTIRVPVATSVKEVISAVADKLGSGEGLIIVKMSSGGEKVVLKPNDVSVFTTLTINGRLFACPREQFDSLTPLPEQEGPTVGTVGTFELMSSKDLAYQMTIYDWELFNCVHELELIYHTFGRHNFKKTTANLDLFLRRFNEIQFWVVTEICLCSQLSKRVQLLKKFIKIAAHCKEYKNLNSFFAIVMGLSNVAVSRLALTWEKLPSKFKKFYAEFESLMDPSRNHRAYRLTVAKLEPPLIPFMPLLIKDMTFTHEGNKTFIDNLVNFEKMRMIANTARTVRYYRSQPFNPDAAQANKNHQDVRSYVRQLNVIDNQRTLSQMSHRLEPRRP
# [2] = target: Rap guanine nucleotide exchange factor 4 (Homo sapiens) (UniProt Q8WZA2); experiment: Confirmatory qHTS for antagonist of cAMP-regulated guanine nucleotide exchange factor 4 (EPAC2) (AID 1645885); further: nearly all actives have a fitted effect of over 25% in size; further: potency means the concentration at half of the fitted maximal effect
# [3] = target: Rap guanine nucleotide exchange factor 3 (Homo sapiens) (UniProt O95398); experiment: Counterscreen qHTS for antagonist of cAMP-regulated guanine nucleotide exchange factor 3 (EPAC1) (AID 1645888);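 further: fluorescence loss as bound BODIPY-GDP is released from Rap1B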
# Chain of Rap guanine nucleotide exchange factor 3 (Homo sapiens) (O95398 whole entry, looked up): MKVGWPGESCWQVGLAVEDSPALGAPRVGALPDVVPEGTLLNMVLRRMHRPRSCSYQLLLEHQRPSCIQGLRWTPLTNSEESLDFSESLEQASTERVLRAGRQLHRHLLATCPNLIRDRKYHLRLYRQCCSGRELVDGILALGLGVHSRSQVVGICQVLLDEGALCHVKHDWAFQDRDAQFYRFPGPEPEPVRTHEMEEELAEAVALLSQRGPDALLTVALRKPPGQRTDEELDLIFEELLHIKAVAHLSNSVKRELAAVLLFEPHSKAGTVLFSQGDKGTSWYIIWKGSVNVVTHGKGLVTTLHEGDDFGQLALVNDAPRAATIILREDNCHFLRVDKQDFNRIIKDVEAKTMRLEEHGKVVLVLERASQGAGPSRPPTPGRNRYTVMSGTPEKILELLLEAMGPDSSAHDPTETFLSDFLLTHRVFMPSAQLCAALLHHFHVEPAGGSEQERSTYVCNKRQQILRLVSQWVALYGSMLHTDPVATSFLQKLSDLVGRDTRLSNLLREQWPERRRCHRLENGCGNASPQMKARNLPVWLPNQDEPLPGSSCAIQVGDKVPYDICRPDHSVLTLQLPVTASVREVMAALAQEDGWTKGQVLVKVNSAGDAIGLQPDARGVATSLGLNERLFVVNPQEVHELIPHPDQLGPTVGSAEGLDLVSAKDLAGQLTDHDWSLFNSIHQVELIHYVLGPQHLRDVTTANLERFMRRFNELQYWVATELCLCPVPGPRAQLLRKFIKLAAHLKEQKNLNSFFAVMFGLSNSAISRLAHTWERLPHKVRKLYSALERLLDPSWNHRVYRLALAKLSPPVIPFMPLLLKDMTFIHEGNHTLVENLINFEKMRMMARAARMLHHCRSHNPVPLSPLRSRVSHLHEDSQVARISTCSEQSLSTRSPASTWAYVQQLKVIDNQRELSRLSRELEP
# How it was run: (§1)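 Measured: fluorescence of BODIPY-GDP bound to Rap1B, which falls as exchange proceeds. Conditions include 50 uM competing GDP, 5 and 30 min reads, and a later cAMP challenge for antagonist detection.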
# [4] = target: Rap guanine nucleotide exchange factor 3 (Homo sapiens) (UniProt O95398); experiment: Confirmatory qHTS for agonist of cAMP-regulated guanine nucleotide exchange factor 3 (EPAC1) (AID 1645881);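 further: EPAC1 catalysed release of BODIPY-GDP from Rap1B seen as fluorescence loss; nearly all actives have a fitted effect of over 75% in size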
# [5] = target: Rap guanine nucleotide exchange factor 3 (Homo sapiens) (UniProt O95398); experiment: Counterscreen qHTS for agonist of cAMP-regulated guanine nucleotide exchange factor 3 (EPAC1) (AID 1645889); further: nearly all actives have a fitted effect of over 40% in size
# How it was run: as §1
# [6] = target: Cytochrome P450 1A2 (Homo sapiens) (UniProt P05177); experiment: p450-cyp1a2 (AID 410; calls by dose curve; further: potency means the concentration at half of the fitted maximal effect)
# How it was run: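 20nM CYP1A2, 100uM Luciferin-ME (=Km), 100mM KPO4; cpd 10 min RT; +NADPH regen, 60 min RT; stop/detect 20 min; luminescence. Normalized to furafylline 57 uM = full inhibition.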
# [7] = target: Glucocorticoid receptor (Homo sapiens) (UniProt P04150); experiment: GR-GFP Redistribution (AID 450;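 active means compounds whose dose series gives a full or clear partial fitted curve of increased nuclear translocation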; further: potency means the concentration at half of the fitted maximal effect); conditions: U2OS GR-GFP nuclear translocation, laser cytometry, 2 h
# Chain of Glucocorticoid receptor (Homo sapiens) (P04150 whole entry, looked up, the tested form may be a part): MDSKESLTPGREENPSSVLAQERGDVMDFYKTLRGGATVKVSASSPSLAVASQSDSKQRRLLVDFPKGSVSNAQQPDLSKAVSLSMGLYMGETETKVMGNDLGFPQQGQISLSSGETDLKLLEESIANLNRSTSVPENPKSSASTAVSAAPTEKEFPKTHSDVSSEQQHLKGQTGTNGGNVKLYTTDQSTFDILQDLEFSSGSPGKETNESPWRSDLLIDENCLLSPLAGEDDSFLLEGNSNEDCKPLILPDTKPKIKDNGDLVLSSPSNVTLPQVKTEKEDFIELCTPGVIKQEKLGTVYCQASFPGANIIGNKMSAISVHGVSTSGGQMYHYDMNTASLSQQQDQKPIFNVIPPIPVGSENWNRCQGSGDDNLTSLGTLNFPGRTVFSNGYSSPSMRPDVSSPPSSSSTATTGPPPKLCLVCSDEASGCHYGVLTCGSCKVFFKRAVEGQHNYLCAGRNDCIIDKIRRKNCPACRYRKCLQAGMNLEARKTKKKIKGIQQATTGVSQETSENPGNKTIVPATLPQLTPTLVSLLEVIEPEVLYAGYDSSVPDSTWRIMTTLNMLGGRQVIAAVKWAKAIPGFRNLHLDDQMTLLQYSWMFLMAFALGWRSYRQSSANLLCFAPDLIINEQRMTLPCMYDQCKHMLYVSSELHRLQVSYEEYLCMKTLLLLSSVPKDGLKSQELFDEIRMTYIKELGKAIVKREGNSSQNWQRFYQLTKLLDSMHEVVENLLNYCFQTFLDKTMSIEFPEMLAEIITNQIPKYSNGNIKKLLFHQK
# [8] = target: Glucocorticoid receptor (Homo sapiens) (UniProt P04150); experiment: GR-EFC Redistribution (AID 451; calls by dose curve; further: potency means the concentration at half of the fitted maximal effect); conditions: CHO-K1 GR-EFC translocation, beta-gal luminescence, 2 h
# How it was run: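 CHO-K1 cells stably expressing nuclear-localized β-gal enzyme acceptor and GR fused C-terminally to the enzyme donor fragment; ligand-driven nuclear translocation restores β-gal by complementation. Compounds titrated up to 46 uM final, 2 h at 37 °C; luminescence read.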
# [9] = target: Mitogen-activated protein kinase 10 (Mus musculus) (UniProt Q61831); experiment: JNK3 AlphaScreen Assay (AID 530; active means well fitted curve in either direction with a large enough effect, not every such curve was filed as active;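 further: kinase came from lysate of stimulated human HepG2 cells; signal reports phosphorylation of biotinylated GST-cJun 1-79 at Ser73 with 10 µM ATP; series mostly up to about 57 µM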)
# How it was run: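 Biotinylated GST-cJun(1-79) served as substrate for JNK3 in HepG2 lysates stimulated with IL-1beta and TNF-alpha. ATP was 10 uM final, pH 7.6. Ser73 phosphorylation was quantified by AlphaScreen (680 nm excitation).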
# [10] = target: 3',5'-cyclic-AMP phosphodiesterase 4B (Homo sapiens) (UniProt Q07343); experiment: qHTS Assay for Inhibitors of PDE-IV (AID 607; active means well fitted activation curve with a large enough effect in the main read-out, with a control signal flat, not every such curve was filed as active)
# Chain of 3',5'-cyclic-AMP phosphodiesterase 4B (Homo sapiens) (Q07343 whole entry, looked up): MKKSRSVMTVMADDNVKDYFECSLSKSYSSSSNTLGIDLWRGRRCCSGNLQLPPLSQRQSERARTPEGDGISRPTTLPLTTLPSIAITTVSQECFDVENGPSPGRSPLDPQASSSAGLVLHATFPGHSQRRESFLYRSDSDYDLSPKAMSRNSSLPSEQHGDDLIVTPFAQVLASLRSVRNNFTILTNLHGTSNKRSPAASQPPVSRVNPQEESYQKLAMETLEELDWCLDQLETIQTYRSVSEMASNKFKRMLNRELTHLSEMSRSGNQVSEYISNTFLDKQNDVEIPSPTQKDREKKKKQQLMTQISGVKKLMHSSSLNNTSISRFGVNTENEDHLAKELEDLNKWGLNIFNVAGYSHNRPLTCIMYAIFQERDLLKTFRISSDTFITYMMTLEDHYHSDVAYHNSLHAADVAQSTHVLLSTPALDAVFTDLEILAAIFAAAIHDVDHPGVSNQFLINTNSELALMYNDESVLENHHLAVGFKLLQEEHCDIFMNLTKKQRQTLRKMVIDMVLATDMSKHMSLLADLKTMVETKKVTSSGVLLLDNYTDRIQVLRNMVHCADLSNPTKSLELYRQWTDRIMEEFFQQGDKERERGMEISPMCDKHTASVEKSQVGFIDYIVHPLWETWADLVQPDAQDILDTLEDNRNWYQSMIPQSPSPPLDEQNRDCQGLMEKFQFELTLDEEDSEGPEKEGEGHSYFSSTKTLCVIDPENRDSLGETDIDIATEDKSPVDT
# How it was run: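 Live HEK293 cells with a modified cyclic nucleotide-gated (CNG) channel report intracellular cAMP via membrane-potential dye fluorescence (ex 535/em 590 nm). Endogenous PDE-IV was targeted. Compounds were tested at up to 22.9 uM final; RO 20-1724 100 uM served as control.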
# [11] = target: Cytochrome P450 2C9 (Homo sapiens) (UniProt P11712); experiment: qHTS Assay for Inhibitors and Substrates of Cytochrome P450 2C9 (AID 883); further: nearly all actives have a fitted effect of over 60% in size
# Chain of Cytochrome P450 2C9 (Homo sapiens) (P11712 whole entry, looked up): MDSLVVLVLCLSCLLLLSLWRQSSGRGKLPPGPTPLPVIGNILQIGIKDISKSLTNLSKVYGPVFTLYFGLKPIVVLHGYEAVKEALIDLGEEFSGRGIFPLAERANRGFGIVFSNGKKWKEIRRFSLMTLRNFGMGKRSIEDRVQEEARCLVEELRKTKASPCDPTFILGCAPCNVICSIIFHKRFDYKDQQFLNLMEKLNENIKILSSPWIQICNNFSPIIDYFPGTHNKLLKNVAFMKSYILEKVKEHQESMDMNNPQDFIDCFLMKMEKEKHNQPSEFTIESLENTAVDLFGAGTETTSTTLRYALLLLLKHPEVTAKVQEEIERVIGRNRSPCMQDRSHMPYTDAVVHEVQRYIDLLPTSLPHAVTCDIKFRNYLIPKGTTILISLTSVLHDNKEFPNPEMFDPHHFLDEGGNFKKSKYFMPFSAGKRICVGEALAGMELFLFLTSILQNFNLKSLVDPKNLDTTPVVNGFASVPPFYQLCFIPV
# How it was run: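 Human CYP2C9 (10nM) hydroxylated Luciferin-H (100uM, at its KM) to luciferin in 25mM KPO4. Compound was preincubated 10 min at 37C, then NADPH regeneration started a 60 min reaction at 37C. Luminescence was read after detection reagent, normalized to 57uM sulphaphenazole.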
# [12] = target: Cytochrome P450 3A4 (Homo sapiens) (UniProt P08684); experiment: qHTS Assay for Activators of Cytochrome P450 3A4 (AID 885); further: nearly all actives have a fitted effect of over 65% in size
# Chain of Cytochrome P450 3A4 (Homo sapiens) (P08684 whole entry, looked up): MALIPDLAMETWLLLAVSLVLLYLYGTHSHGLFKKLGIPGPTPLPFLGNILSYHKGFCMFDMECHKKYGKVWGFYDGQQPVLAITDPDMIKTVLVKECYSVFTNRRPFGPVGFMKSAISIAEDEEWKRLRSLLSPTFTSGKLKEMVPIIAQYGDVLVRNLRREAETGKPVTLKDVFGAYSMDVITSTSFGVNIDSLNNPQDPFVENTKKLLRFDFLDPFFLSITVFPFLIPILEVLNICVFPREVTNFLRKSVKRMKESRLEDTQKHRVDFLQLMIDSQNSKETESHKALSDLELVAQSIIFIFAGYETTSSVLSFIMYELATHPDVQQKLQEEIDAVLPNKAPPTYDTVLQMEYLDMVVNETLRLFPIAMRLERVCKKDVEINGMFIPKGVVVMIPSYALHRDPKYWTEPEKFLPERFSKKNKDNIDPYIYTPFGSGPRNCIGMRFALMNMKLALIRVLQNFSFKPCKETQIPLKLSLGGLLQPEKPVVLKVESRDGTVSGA
# How it was run: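 Using 20nM recombinant human CYP3A4 in potassium phosphate (200mM), substrate Luciferin-PPXE at 25uM, luminescent luciferin detection followed a 60-min RT NADPH reaction; data scaled to 57 uM ketoconazole.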
# [13] = target: Cytochrome P450 2D6 (Homo sapiens) (UniProt P10635); experiment: qHTS Assay for Inhibitors and Substrates of Cytochrome P450 2D6 (AID 891);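 further: luciferin methyl ether substrate demethylated by CYP2D6 with NADPH regeneration; nearly all actives have a fitted effect of over 60% in size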
# How it was run: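 Luminescent read-out of luciferin formed by 5 nM human CYP2D6 demethylating 30 uM Luciferin-ME EGE (Km level) over 60 min at room temperature after NADPH regeneration addition. Data normalized to full inhibition by 1.43 uM quinidine.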
# [14] = target: Cytochrome P450 2C19 (Homo sapiens) (UniProt P33261); experiment: qHTS Assay for Inhibitors and Substrates of Cytochrome P450 2C19 (AID 899); further: nearly all actives have a fitted effect of over 60% in size
# How it was run: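 Human CYP2C19 (5nM) with Luciferin-H EGE at 10uM (its KM) in 50mM KPO4 was preincubated with compound for 10 min at 37C. NADPH regeneration started a 60 min 37C reaction. Luciferin was read by luminescence, normalized to 57uM ketoconazole.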
# [15] = target: DNA dC->dU-editing enzyme APOBEC-3G (Homo sapiens) (UniProt Q9HC16); experiment: qHTS for inhibitors of Vif-A3G interactions: Validation (AID 588379)
# Chain of DNA dC->dU-editing enzyme APOBEC-3G (Homo sapiens) (Q9HC16 whole entry, looked up): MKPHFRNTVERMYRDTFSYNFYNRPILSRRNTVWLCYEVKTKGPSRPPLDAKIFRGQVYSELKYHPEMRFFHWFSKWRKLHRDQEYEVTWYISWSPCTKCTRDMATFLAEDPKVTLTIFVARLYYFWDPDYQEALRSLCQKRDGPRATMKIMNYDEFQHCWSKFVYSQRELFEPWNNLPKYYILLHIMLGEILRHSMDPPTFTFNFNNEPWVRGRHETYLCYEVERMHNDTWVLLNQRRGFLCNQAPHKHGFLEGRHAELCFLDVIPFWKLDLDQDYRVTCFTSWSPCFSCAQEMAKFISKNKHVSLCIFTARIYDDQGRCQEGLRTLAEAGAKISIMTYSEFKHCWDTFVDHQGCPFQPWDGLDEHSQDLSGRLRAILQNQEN
# How it was run: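 Yellow fluorescence (Ex 488, Em 500-530) of Vif-coexpressing HeLa A3G-eYFP cells, scanned by Acumen cytometer, reports blocked A3G degradation. Cells plated at 700/well overnight at 37 deg C before compound addition, then a further overnight compound incubation at 37 deg C.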
smiles,measurement,setting,value
Oc1ccc(NCc2cccc(OCc3ccc(F)cc3)c2)cc1,activation,[1],"10.4% [at 17.1 µM, percent relative to cAMP agonist control]"
same,Potency,[2],inactive
same,"activity change, negative = inhibition",[3],-11.4% [at 30.8 µM]
O=C(c1ccccc1Br)N(Cc1ccccc1)c1ccccc1,activation,[1],"0.0919% [at 17.1 µM, percent relative to cAMP agonist control]"
same,Potency,[2],inactive
same,"activity change, negative = inhibition",[3],-1.15% [at 30.8 µM]
COc1ccc(OC)c(C2=CC(=O)C[C@H](c3ccc4c(c3)OCO4)C2)c1,activation,[1],"11.2% [at 17.1 µM, percent relative to cAMP agonist control]"
same,Potency,[2],inactive
same,"activity change, negative = inhibition",[3],-6.17% [at 30.8 µM]
COC(=O)C1=C(C)N(Cc2ccco2)C(=O)N[C@H]1c1cccc(C(F)(F)F)c1,Potency,[4],inactive
same,Potency,[5],inactive
CCc1nc2c(OCc3ccc(C(F)(F)F)cc3)cccn2c1N(C)C(=O)CC(C)C,Potency,[4],inactive
same,Potency,[5],inactive
CC(=O)N(CCC(Cc1ccccc1)c1ccco1)Cc1ccco1 (stereo not given),Potency,[4],inactive
same,"activity change, negative = inhibition",[3],-6.33% [at 30.8 µM]
same,activation,[5],32.1% [at 30.8 µM]
Cc1nc2ccccc2c(C)c1C(=O)c1ccccc1,Potency,[4],inactive
same,activation,[5],-2.6% [at 30.8 µM]
CC(=O)N(CCC(c1ccco1)C(C)C)Cc1ccc(OC(C)C)cc1 (stereo not given),Potency,[4],inactive
same,Potency,[5],inactive
COc1ccc2cc(-c3nc(Cl)c4c5c(sc4n3)CCCC5)c(=O)oc2c1,Potency,[1],inactive
same,Potency,[2],inactive
same,Potency,[3],inactive
CCC(=O)N(CCC(c1ccc(C)cc1)c1ccco1)Cc1ccco1 (stereo not given),Potency,[4],inactive
same,"activity change, negative = inhibition",[3],-11.4% [at 30.8 µM]
same,activation,[5],19.5% [at 30.8 µM]
O=C(O)CC/C(=C\c1ccc(N2CCCC2)c([N+](=O)[O-])c1)c1nc2ccccc2s1,Potency,[1],inactive
same,Potency,[2],inactive
same,Potency,[3],inactive
O=C(O)CCN1C(=O)/C(=C\c2cccc(OCC(=O)Nc3ccc(Cl)cc3)c2)SC1=S,Potency,[1],inactive
same,Potency,[2],inactive
same,Potency,[3],inactive
COc1ccc(S(=O)(=O)Nc2ccc(F)cc2)c(C)c1C,Potency,[1],inactive
same,Potency,[2],5.36 µM (active)
same,Potency,[3],inactive
C/[N+]([O-])=C/c1c(OCc2ccccc2)ccc2ccccc12,Potency,[4],inactive
same,Potency,[3],inactive
same,Potency,[5],inactive
CCCC/C=C/[C@H](c1ccccc1)[C@H](CO)Cc1cccnc1,Potency,[4],inactive
same,Potency,[5],inactive
CCCC(C(=O)Nc1ccc(S(=O)(=O)Nc2nccs2)cc1)c1ccccc1 (stereo not given),Potency,[4],inactive
same,"activity change, negative = inhibition",[3],-24.2% [at 30.8 µM]
same,activation,[5],8.61% [at 30.8 µM]
O=C(COc1ccc(F)cc1Br)NCC1COc2ccccc2O1 (stereo not given),Potency,[4],inactive
same,Potency,[3],inactive
same,Potency,[5],inactive
CCOC(=O)C1Oc2ccccc2C(c2ccc(OC)cc2)=C1C(=O)OC (stereo not given),Potency,[4],inactive
same,Potency,[5],inactive
CCc1ccc(N=C2NC(=O)/C(=C/c3ccc(OCC(=O)O)c(OC)c3)S2)cc1,Potency,[1],inactive
same,Potency,[2],inactive
same,Potency,[3],inactive
Cc1nc(C)c(-c2csc(Nc3ccc(C(=O)O)c(O)c3)n2)s1,Potency,[1],inactive
same,Potency,[2],inactive
same,Potency,[3],inactive
Cc1nc2c3cc(F)ccc3n(Cc3ccccc3F)c2s1,activation,[1],"1.97% [at 17.1 µM, percent relative to cAMP agonist control]"
same,Potency,[2],inactive
same,"activity change, negative = inhibition",[3],-7.48% [at 30.8 µM]
N#C/C(=C\c1ccc(Sc2ccccc2)o1)c1nc2ccccc2[nH]1,Potency,[1],112 µM (active)
same,Potency,[2],inactive
same,Potency,[3],inactive
Oc1ccccc1N=Cc1c(O)ccc2ccccc12,activation,[1],"0% [at 17.1 µM, percent relative to cAMP agonist control]"
same,Potency,[2],inactive
same,"activity change, negative = inhibition",[3],-12% [at 30.8 µM]
O=C(Nc1cccc(C(F)(F)F)c1)C1Cc2c(-c3ccccc3)ccnc2O1 (stereo not given),activation,[1],"3.96% [at 17.1 µM, percent relative to cAMP agonist control]"
same,Potency,[2],inactive
same,"activity change, negative = inhibition",[3],-3.59% [at 30.8 µM]
C/C(=N\O)C(=O)OC1CC(C)CCC1C(C)C (stereo not given),Potency,[4],inactive
same,Potency,[5],inactive
C/C(=N\N(Cc1ccccc1)c1ccccc1)c1ccncc1,activation,[1],"-6.71% [at 17.1 µM, percent relative to cAMP agonist control]"
same,Potency,[2],inactive
Cc1cc(C)c(S(=O)(=O)Nc2ccc3c(c2)CCC3)c(C)c1,Potency,[4],inactive
same,Potency,[5],inactive
Cc1ccc(C(=O)N(Cc2ccco2)Cc2sccc2C)cc1,Potency,[1],inactive
same,Potency,[2],inactive
same,Potency,[3],inactive
COc1cc2cc(Oc3ccc4ccc(=O)oc4c3)c(=O)oc2cc1O,Potency,[6],2 µM (active)
same,Potency,[7],> 46 µM
same,Potency,[8],> 46 µM
same,Potency,[9],inactive
same,Potency,[10],inactive
same,Potency,[11],inactive
same,outcome,[12],inactive
same,Potency,[13],inactive
same,Potency,[14],inactive
same,outcome,[15],inactive
